From PubChem
Rows were chosen to be rich in hits. Some 4% of all compounds tested hit in one or more screens of this group.
Measles CPE: protection of cells from measles virus | 140,000 compounds, 1.5% hits | Measles virus-infected cells, CPE protection, absorbance | protection (pct of control), % at 4 µM; in the data active means protection mostly above about 24%, no sharp cut-off; inactive means mostly below about 26%
ROMK primary: modulators of human ROMK potassium channel; B-score at 10 µM; Tet-inducible ROMK, thallium flux fluorescence; actives lie on both sides; 130,000 compounds, 2% hits; AID 1918;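 active means signal ratio slope over the read window, or its plate-corrected B-score, at least 3 SD from the plate mean, either direction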;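 further: B-score of the F/F0 ratio slope over 7 to 12 s after thallium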
HSV augment: increases HSV replication in cells | maximum fold increase | HSV replication augmentation in cells, fold increase | 220,000 compounds, 0.005% hits; in the data active means maximum fold increase above about 1.5; inconclusive means no clear call, values can overlap the other calls; tested in PC3 cells
Arbovirus inh: blocks arbovirus infection | 200,000 compounds, 0.37% hits | arbovirus infection cell-based antiviral screen | AID 1251 | inhibition, % at 10 µM; in the data active means inhibition above about 30%
Cl transport mod: modulators of human KCC2 chloride dependent transport. KCC2 cells, thallium flux FluoZin-2 fluorescence. 190,000 compounds, 2.2% hits. AID 1456. B-score of Tl+ flux slope (higher = more flux/activation; lower = inhibition) at 10 µM. Q9H2X9;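 active means thallium flux slope and its plate-corrected score both differing from the plate sample mean at a set confidence after two filtering rounds, in either direction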;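 further: slope of fluorescence scaled to starting intensity during 10 to 20 s after thallium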
KCC2 sec1: KCC2 (human) modulation, secondary assay | shares compounds with Cl transport mod | HEK293-KCC2, thallium flux, FluoZin2 fluorescence; active compounds read high | normalised thallium flux (F/F0 slope) at 10 µM | 3,700 compounds, 15% hits | AID 1713;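 active means thallium flux slope above the same plate's solvent-only control mean plus 3 SD; inconclusive means the two replicate wells disagree; inactive means no significant difference from solvent-only control wells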
KCC2 bumet counter: thallium flux despite bumetanide block in KCC2 cells, secondary assay 3 | shares compounds with Cl transport mod | HEK293-KCC2 + bumetanide/ouabain, thallium flux FluoZin2; active compounds read high | normalized thallium flux at 10 µM | 3,700 compounds, 49% hits | AID 1714;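 active means thallium entry rate above the same plate's blocked-transporter control wells by more than 3 SD; inconclusive means the two repeat wells disagree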;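 further: raw slope of fluorescence over initial fluorescence between 10 and 20 s after thallium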
KCC2 sec2: confirmation of human KCC2 transport modulators | shares compounds with Cl transport mod | HEK293-KCC2, thallium flux FluoZin2 fluorescence; actives lie on both sides; F/F0 rise rate, 10–20 s post-thallium | normalized thallium flux at 10 µM | 3,700 compounds, 23% hits | AID 1715;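 active means thallium flux slope more than 3 SD above or below the plate's solvent-only control mean, mostly below; inconclusive means the two repeat wells disagreed; inactive means no significant shift from solvent-only controls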;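 further: raw slope with 0.1% DMSO as baseline and bumetanide as block control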
HEK counter1: counter-screen for KCC2 modulators: effect in parental HEK293 cells | 3,700 compounds, 46% hits | thallium flux rate (normalised fluorescence) at 10 µM | thallium flux FluoZin2, ouabain; baseline-ratio fluorescence slope, 10–20 s after thallium | shares compounds with Cl transport mod;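 active means thallium flux rate significantly above the same plate's solvent-only control wells, beyond their mean plus 3 SD; inconclusive means the two replicate wells gave conflicting results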
KCC2 ouabain: confirmation of human KCC2 modulators with ouabain | AID 1717 | HEK293-KCC2, thallium flux FluoZin2 fluorescence; bidirectional: low = inhibitor, high = activator | 3,700 compounds, 48% hits | shares compounds with Cl transport mod | raw Tl+ flux slope (below DMSO = inhibition, above = activation) at 10 µM;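 active means thallium flux slope beyond 3 SD from same-plate DMSO control mean in most replicates, usually higher, sometimes lower; inconclusive means repeat tests gave conflicting results; inactive means no significant difference from controls in most replicates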;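 further: slope of initial-normalized fluorescence between seconds 10 and 20 after thallium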
HEK counter2: acts in parental HEK cells, second KCC2 counter-screen | thallium flux slope at 10 µM | HEK293 parental, thallium flux FluoZin-2 fluorescence slope | 3,700 compounds, 33% hits | shares compounds with Cl transport mod | AID 1718;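 active means thallium flux slope above the same plate's solvent-control mean plus 3 SD in both duplicate wells; inconclusive means duplicate wells that disagreed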;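 further: run without ouabain in cells lacking the KCC2 cotransporter; slope of fluorescence scaled to its starting value between 10 and 20 s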
* hit, by the source's call; i = inactive; ? = inconclusive; / = no result given.

SMILES	Measles CPE	ROMK primary	HSV augment	Arbovirus inh	Cl transport mod	KCC2 sec1	KCC2 bumet counter	KCC2 sec2	HEK counter1	KCC2 ouabain	HEK counter2
Cc1c(N2C(=O)/C(=C/C3CC=CCC3)SC2=S)c(=O)n(-c2ccccc2)n1C (stereo unspecified)	/	/	i	/	0.021	/	/	/	/	/	/
O=C(CCc1nnc(-c2ccc(-c3ccccc3)cc2)o1)NCCc1ccccn1	/	-0.496	i	-4.1	-3.22*	0.00823	0.00737	0.0372	0.00417	?	?
Cc1[nH]c2ccccc2c1/C=C/c1nc2ccccc2c(=O)n1CCO	/	-0.763	i	-3.9	-4.18*	0.00607	0.00241*	0.0297	0.00715	?	0.00982
CC(C)CCn1c(O)c(N=Nc2ccccn2)c2ccccc21	8.6	0.973	i	2.3	6.87*	0.00923	0.0212*	0.0348	?	?	0.0129
COc1cc(NC(=S)NC(=O)c2ccco2)ccc1NC(=O)C(C)C	/	-1.06	i	-0.2	5.17*	0.00988	0.012*	0.0306	0.012*	?	0.0114
FC(F)(F)c1ccc(Cl)c(NC(=S)N/N=C/c2ccccc2C(F)(F)F)c1	16.1	0.628	i	10.3	4.86*	0.0073	0.0144*	?	0.0143*	?	0.0131*
Cc1cc(C)nc(NS(=O)(=O)c2ccc(NC(=O)c3ccc4c(c3)OCCO4)cc2)n1	/	1.1	i	9.7	0.796	/	/	/	/	/	/
Cc1cc(C)c(C#N)c(OCC(=O)c2ccccc2)n1	20.3	-0.7	i	-2.0	-0.616	0.0176	0.00489	?	0.00726	0.0148	0.0101
O=[N+]([O-])c1ccc(/C=N/Nc2nc(N3CCCC3)nc(N3CCCC3)n2)o1	5.2	-0.183	i	-21.2	6.13*	0.00533	0.00443	0.029	0.0078	0.0183	0.0106
COc1ccc(CCNC(=O)C2CCN(S(C)(=O)=O)CC2)cc1	2.1	0.658	i	4.0	-3.36*	0.00755	0.004	0.0269	0.00742	0.0188	0.00952
Cc1nn(-c2nc3ccccc3[nH]2)c(N)c1-c1ccccc1	8.8	-0.0493	i	-7.9	2.55*	0.00639	0.0123*	0.032	0.0106*	?	0.0139*
Cc1sc2ncn(CC(=O)OCC(=O)NC(C)(C)C)c(=O)c2c1C	3.0	/	i	4.7	/	0.00677	0.00502	0.0301	0.008	0.0188	0.0115
CCCn1c(=S)[nH]c2ccccc2c1=O	/	1.7	i	-2.9	79.5*	?	0.116*	0.0906*	0.0847*	0.102*	0.0884*
S=C(Nc1ccccc1)Nc1ccc(Cl)cc1Cl	15.2	/	i	7.4	2.35	/	/	/	/	/	/
O=C1c2cccc3c2[C@H](CCC3)CN1[C@@H]1CN2CCC1CC2	/	/	i	/	/	/	/	/	/	/	/
Cc1nc(SCc2ccc(C(=O)O)cc2)c2c(C)c(C)sc2n1	/	-1.68	i	/	-1.31	/	/	/	/	/	/
Nc1ncnc2c1nc(Sc1ccc(Cl)cc1)n2[C@@H]1O[C@@H]2COP(=O)(O)O[C@H]2[C@H]1O	/	/	i	/	/	/	/	/	/	/	/
COc1cc(/C=C/C(=O)OCC(=O)NCCC2=CCCCC2)ccc1O	/	1.19	i	-2.7	-0.536	/	/	/	/	/	/
Cc1ccc(COc2ccccc2-c2cc(C(=O)N/N=C/c3cccnc3)[nH]n2)cc1	/	/	i	/	-5.47*	0.00639	0.00553	?	?	0.0119*	0.0107
Cc1cccn2c(=O)c(C=O)c(N3CC(C)OC(C)C3)nc12 (stereo unspecified)	/	-0.27	i	3.0	0.435	/	/	/	/	/	/
COCCNC(=S)N1CCN(C/C=C/c2ccccc2)CC1	/	-0.395	i	-0.6	-0.812	/	/	/	/	/	/
O=[N+]([O-])c1ccc(/C=N/NC(=S)Nc2ccccc2)o1	/	/	i	-4.6	5.36*	0.013*	0.026*	0.0312	0.0139*	0.0276*	0.0111*
CC(=O)NNC(=S)Nc1cc(S(=O)(=O)N(C)C)ccc1C	30.5	0.719	i	0.6	1.15	/	/	/	/	/	/
CC(C)c1ccc(OCC(=O)Nc2cccc(C(=O)Nc3ccccc3C(=O)O)c2)cc1	/	0.0547	i	26.3	-4.96*	0.00822	0.00547	0.0334	0.00567*	0.0158*	0.00965
Cc1ccc(-c2csc3ncnc(SCC(N)=O)c23)cc1	/	1.43	i	1.5	7.89*	0.0178*	0.0603*	0.0383	?	0.0498*	?
SMILES	Measles CPE	ROMK primary	HSV augment	Arbovirus inh	Cl transport mod	KCC2 sec1	KCC2 bumet counter	KCC2 sec2	HEK counter1	KCC2 ouabain	HEK counter2
c1coc(CNc2c3c(nc4ncnn24)CCCC3)c1	11.4	/	i	28.2	4.99*	0.00666	0.00424	0.0273	0.00715	0.0178	0.00929
C=CCN(CC=C)C(=S)NC(=O)Cc1cccc2ccccc12	/	/	i	56.0*	/	0.043*	0.146*	0.0608*	0.103*	0.126*	0.0542*
Cc1ccc(C(=O)Nc2nnc(-c3ccco3)o2)cc1	7.8	/	i	-16.6	3.89	/	/	/	/	/	/
Nc1nnc(SCc2nnc(-c3ccccc3)o2)s1	/	-0.314	i	3.8	-0.371	/	/	/	/	/	/
COc1ccccc1/C=C/C=N/n1c(-c2ccccc2)n[nH]c1=S	/	/	i	/	0.48	/	/	/	/	/	/
Cc1nonc1C1CCCN1Cc1cn[nH]c1-c1ccc(-c2ccccc2)cc1 (stereo unspecified)	/	0.4	i	-7.3	0.0658	/	/	/	/	/	/
CN(C)S(=O)(=O)c1ccc(NC(=S)NC(=O)c2cccs2)cc1	/	0.119	i	1.8	3.98*	0.00935	0.016*	0.0295	0.00839*	?	0.00966
COc1ccc(C/C(C)=N/NC(=O)C2COc3ccccc3O2)cc1 (stereo unspecified)	/	-0.317	i	-3.1	-0.0997	/	/	/	/	/	/
O=C(Nc1cccc(C(F)(F)F)c1)Oc1ccc(Cl)c2cccnc12	/	/	i	/	14.5*	0.0157	0.0215*	0.0307	0.0142*	0.0212*	0.0159*
S=C(NC1CCCCC1)N1CCN(Cc2ccccc2Cl)CC1	/	-1.6	i	-0.2	0.00329	/	/	/	/	/	/
CCCn1c(=N)n(CCOc2ccc(OC)cc2)c2ccccc21	2.1	/	/	-11.4	0.759	/	/	/	/	/	/
